# Hits are enriched below; roughly 3.6% of the tested compounds scored in any of these assays.
# BoNT-A LC inh2: BoNT/A light chain protease inhibitors, primary screen, biochemical, flow cytometry, MLPCN library | 360,000 tested, 0.17% active | inhibition, % at 10 µM | multiplex microsphere protease substrate cleavage | Botulinum neurotoxin type A light chain protease (Clostridium botulinum A str. ATCC 3502); further: plate controls were buffer without enzyme for full effect and enzyme alone for no effect
# MazF activator: activators of E. coli MazEF toxin-antitoxin RNase, primary screen, biochemical, fluorescence, uHTS | FAM/BHQ RNA-DNA oligo cleavage fluorescence, 5 h | activation, % at 20 µM | 350,000 tested, 0.32% active | AID 504720, 2011; in the data active means activation above about 50%
# Target sequence (P0AE70 whole entry, looked up): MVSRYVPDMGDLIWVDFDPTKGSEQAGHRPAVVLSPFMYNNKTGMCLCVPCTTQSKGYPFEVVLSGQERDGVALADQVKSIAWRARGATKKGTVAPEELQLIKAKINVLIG
# Autofluor counter: counter-screen for toxin protease inhibitors: compound fluorescence; compound autofluorescence counterscreen, microsphere flow cytometry; stronger effect = higher value; fluorescence intensity (concentration not given with the values); 360,000 tested, 3.1% active; in the data active means fluorescence intensity above about 16000; inconclusive means no clear call, values can overlap the other calls
# Anthrax LF prot: Bacillus anthracis LF protease inhibitors, primary screen, biochemical, multiplex microsphere, MLPCN library | inhibition, % at 10 µM | AID 588501, 2011 | multiplex microsphere protease cleavage assay | Lethal factor (Bacillus anthracis), P15917 | 360,000 tested, 0.12% active; further: plate controls were buffer without enzyme for full effect and enzyme alone for no effect
# BoNT-F LC inh: BoNT/F light chain protease inhibitors, primary screen, biochemical, flow cytometry, MLPCN library; Botulinum neurotoxin type F light chain protease (Clostridium botulinum); Multiplex microsphere protease cleavage assay; inhibition, % at 10 µM; 360,000 tested, 0.22% active; AID 588497, 2011; in the data active means inhibition above about 35%, passing the limit was not always enough; inconclusive means no clear call, values can overlap the other calls; further: plate controls were buffer without enzyme for full effect and enzyme alone for no effect
# * hit, by the source's call; ? = inconclusive; . = not tested or not shown. Unless noted, no stated cut-off is given here; in the data, active means inhibition above about 30%; inconclusive means no clear call, values can overlap the other calls; inactive means below that.
SMILES,BoNT-A LC inh2,MazF activator,Autofluor counter,Anthrax LF prot,BoNT-F LC inh
CC(C)OC(=O)CSc1nnc(-c2ccco2)n1N,-2,4,6912,-6,-15
O=C(c1cccc(F)c1)N1CCN(S(=O)(=O)c2ccc(C(F)(F)F)cc2)CC1,?,9,22916*,0,2
O=C(O)C1CCCN1S(=O)(=O)c1ccccc1 (configuration not stated),3,-5,20858*,0,5
CC(=O)c1nnn(-c2nc(N)nc(N(c3ccccc3)c3ccccc3)n2)c1C,?,2,22006*,-2,-1
COc1ccc2c(c1)C1=NN(/C(C)=C/C(C)=O)C(c3ccc(F)cc3)C1CC2 (configuration not stated),0,-3,15484,1,10
c1ccc2[nH]c(NCCCN3CCOCC3)nc2c1,?,5,24547*,-5,-6
N#Cc1c(N)nc2c(c1-c1cccnc1)CCCCC2,?,3,21866*,-6,-1
CCOC(=O)c1ccc(S(=O)(=O)NNc2ccc(C(F)(F)F)cn2)cc1,0,-9,3112,-11,-6
CCN(CC)c1ccc(/C=C(\C#N)C(=O)c2ccc(Br)cc2)cc1,49*,-662,97679*,46*,61*
CC1(C(=O)NCc2ccccc2Br)CCN1Cc1ccc2ccccc2c1 (configuration not stated),0,.,3685,-3,-3
Nc1cc(=O)[nH]c(SCC(=O)N2CCCc3ccccc32)n1,-2,6,16983*,-2,-8
Cc1ccc(NC(=S)N2CCN(S(C)(=O)=O)CC2)cc1C,0,1,6155,-1,0
COC(=O)CSc1nnc(C)n1-c1cccc(C#N)c1,-6,1,17539*,-1,-7
CC(=O)Nc1ccc(Nc2c3c4c(cccc4n(C)c2=O)C(=O)c2ccccc2-3)cc1,0,-693,1891,-5,-13
Oc1ccc(C=NCC2COc3ccccc3O2)cc1 (configuration not stated),2,-1,20126*,0,-1
COc1ccc(C2=NN(CCC(=O)NC3CCCCC3C)C(=O)CC2)cc1 (configuration not stated),0,1,3681,-1,-8
CCOC(=O)N1CCN(S(=O)(=O)c2ccc(OC)c(Cl)c2)CC1,1,6,3138,5,0
O=C(Cc1cccc(C(F)(F)F)c1)NCc1ccc(Cl)cc1,0,-2,2705,0,0
Cc1ccc(NC(=O)Nc2nnc(-c3ccncc3)s2)cc1C,-1,4,5088,-2,-7
CC(C)CNC(=S)NNC(=O)c1ccc(OC(F)F)cc1,0,-5,23366*,0,0
CCN(CC)Cc1cc(Nc2c3ccccc3nc3c4ccccc4n(C)c23)cc(CN(CC)CC)c1O,0,21,2580,-21,-47
CCOc1ccc(N(Cc2cc3ccc(C)cc3[nH]c2=O)C(=O)COC)cc1,0,10,4792,0,-5
CCOc1cc(NC(=S)NCC2CCCO2)c(OCC)cc1NC(=O)c1ccccc1 (configuration not stated),-1,6,24364*,-3,-3
CCn1c(O)c(C=Nc2ccc(N3CCOCC3)c(Br)c2)c(=O)n(CC)c1=S,18,-135,19239*,20,15
CC(=O)Nc1ccc(C(=O)OCC(=O)NC2CCCCCC2)cc1,0,-5,4336,-2,-7
SMILES,BoNT-A LC inh2,MazF activator,Autofluor counter,Anthrax LF prot,BoNT-F LC inh
COC(=O)c1cc(C(=O)OC)cc(N2C(=O)CC(NNC(=O)c3ccccc3Br)C2=O)c1 (configuration not stated),-6,1,17445*,-8,-8
COCC(=O)Nc1nc2n(n1)C(c1ccccc1Cl)CC(c1ccc(OC)cc1)N2 (configuration not stated),1,12,20336*,1,0
Cc1ccc(/C=C2\SC(=S)N(C3CCS(=O)(=O)C3)C2=O)o1 (configuration not stated),35*,0,2152,15,11
CCCCn1c(N)c(N(CC(C)C)C(=O)c2cc3ccccc3cc2OC)c(=O)[nH]c1=O,-5,6,?,-4,-6
Cc1ccc(NCCC(=O)c2ccc(Cl)c(Cl)c2)cc1,?,-5,23171*,0,-3
O=c1[nH]c(N/N=C\c2ccc(F)cc2)nc2ccccc12,0,56*,2006,-1,-1
Cn1c(=O)[nH]c(=O)c2c1nc(OC(=O)c1ccccc1)n2CC(O)COc1ccc(F)cc1 (configuration not stated),-1,-1,16708*,1,-4
COc1ccc(OC)c(N=C2C(=O)Nc3ccccc32)c1,?,10,21377*,-8,-4
Cc1ccccc1NC(=S)N1CCN(c2ccccc2)CC1,-5,28,3717,20,-40
Cc1nc2sccn2c(=O)c1S(=O)(=O)Nc1ccc(N2CCN(S(C)(=O)=O)CC2)cc1,1,4,4971,-2,-6
Cc1ccccc1C(=O)N=c1ccn(-c2nc3ccccc3nc2NS(=O)(=O)c2ccc(F)cc2)cc1,8,-5,5278,5,6
Cc1cccn2c(=O)c3cc(C(=O)NCc4ccco4)c(=N)n(C(C)C)c3nc12,2,10,16268*,2,-3
Nc1nc(-c2cccnc2)nn1C(=O)CCc1ccccc1,0,4,8911,-5,-1
Nc1cc(=O)[nH]c(SCC(=O)Nc2ccc(N3CCOCC3)cc2)n1,0,6,3643,-3,-8
O=C(CN1CCOCC1)Nc1cccc(Cl)c1Cl,?,-4,23826*,1,-9
CCN(CC)C(=O)CSc1nnc(CCN)o1,-2,3,23987*,-2,-2
Cc1ccc(NC(=O)c2ccc(-n3cncn3)c([N+](=O)[O-])c2)cc1,0,3,6342,-4,-6
Cc1nc(C(=O)Nc2cc(Cl)ccc2Cl)nn1-c1cc(OC(C)C)c(Cl)cc1Cl,-1,-3,24341*,-1,1
CCN1/C(=C/c2ccc3cc(C)ccc3[n+]2CC)Sc2ccccc21,78*,69*,6257,22,-28
CCc1cccc(NC(=S)Nc2cccc3ccccc23)c1,3,7,5454,0,12
CCOc1ccc(N=Cc2c(O)n(C(C)(C)C)c(=O)[nH]c2=O)cc1,0,5,23346*,-2,-3
CCOC(=O)c1ccc(N=C(c2ccccc2)c2c(O)n(C)c(=O)n(C)c2=O)cc1,-3,-5,3761,31*,?
O=C(c1ccc(CS(=O)(=O)c2cccc(C(F)(F)F)c2)o1)N1CCN(c2ccccn2)CC1,?,0,23435*,0,-4
Cc1ccc2c(c1)N(CC(=O)Nc1nccs1)C(=O)CO2,2,1,5851,-5,5

# High-throughput results deposited in PubChem by several laboratories.
